# Shown are actives, neighbours in structure and some others; about 8% of the full set was active somewhere.
# SARS PLpro yeast – inhibitors of SARS-CoV papain-like protease in yeast; S. cerevisiae expressing SARS-CoV PLpro, growth rescue; Potency, µM (top dose mostly 32.9 µM), for the others: at the top dose activity, positive = growth rescue, hits mostly activators; actives 0.19% (n = 330,000); AID 485353; calls by dose curve; further: potency means the concentration at half of the fitted maximal effect; 0% is about no effect; nearly all actives have a fitted effect of over 55% in size
# FMDV antiviral – blocks foot and mouth disease virus | Potency, µM (highest dose often 57.9 µM), for inactives: at the highest dose activity change, negative = inhibition, most hits filed as inhibitors | actives 1.2% (n = 410,000) | FMDV antiviral cell-based qHTS; calls by dose curve; tested in HEK293T cells; further: read-out not given here; potency means the concentration at half of the fitted maximal effect; on the % scale 0 is the no-effect control and ±100 the full control effect; nearly all actives have a fitted effect of over 45% in size
# HCMV inh – inhibitors of human cytomegalovirus | HFF cells, HCMV-luciferase reporter, 72 h; hits give low values | activity change, negative = inhibition, % at 57.5 µM | actives 4.5% (n = 410,000); in the data active means activity change below about -60%; inconclusive means no clear call, values can overlap the other calls; inactive means above about -39%; further: on the % scale 0 is the no-effect control and ±100 the full control effect
#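 Cell-based, HFFs, 1000 cells/well, 16 h 37C; cpds in DMSO + HCMV-luc, MOI 1 PFU/cell; 72 h 37C; OneGlo luminescence after 5 min RT; norm. to buffer vs Salinomycin 10uM.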
# HCV inh – inhibitors of hepatitis C virus infection; Huh7.5.1 HCVcc-Cre infection, luciferase reporter, 44 h; Potency, µM (doses to about 41.8 µM), without a hit: at the highest dose activity change, negative = inhibition, usual class: inhibitors; actives 3.4% (n = 340,000); AID 651820; active means well fitted inhibition curve with a large enough effect; inconclusive means small, poorly fitted or top-dose-only effect, or another doubt; inactive means no such curve, though single readings can be large or run the other way; further: potency means the concentration at half of the fitted maximal effect; on the % scale 0 is the no-effect control and ±100 the full control effect
#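 After 44 h co-culture of compound, cells and HCVcc-Cre (~0.5 moi), substrate is added for 15 min at room temperature and luciferase measured over 15 sec. Cells were seeded at 1,000/well and pre-cultured 4 h.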
# MARV entry inh – inhibitors of Marburg virus binding or cell entry; AID 540276; Marburg virus pseudotyped entry inhibition, cell reporter; Potency, µM (series often up to 37.8 µM), without a hit: at the highest dose activity change, negative = inhibition, hits mostly inhibitors; actives 1.8% (n = 300,000); calls by dose curve; tested in HEK293 cells; further: potency means the concentration at half of the fitted maximal effect; on the % scale 0 is the no-effect control and ±100 the full control effect
# Lassa entry inh – blocks Lassa virus binding to or entry into cells | actives 1.2% (n = 300,000) | Potency, µM (doses to about 37.9 µM), without a hit: at the top dose activity change, negative = inhibition, usual class: inhibitors | Lassa virus pseudotype entry inhibition, cell reporter | AID 540256; calls by dose curve; tested in HEK293 cells; further: potency means the concentration at half of the fitted maximal effect; on the % scale 0 is the no-effect control and ±100 the full control effect; nearly all actives have a fitted effect of over 50% in size
# The depositor's hits bear a star; ? = inconclusive; . = not tested or not shown; [ ] = dose if it differs, or a comment.
SMILES,SARS PLpro yeast,FMDV antiviral,HCMV inh,HCV inh,MARV entry inh,Lassa entry inh
O=C(CCSc1nc(-c2ccc3c(c2)OCO3)cc(C(F)(F)F)n1)NCc1ccccc1,-14.3%,-8.4%,-2.7,?,?,0.0%
CCN(CC)Cc1cc(Nc2ccnc3cc(Cl)ccc23)ccc1O,-9.4%,-17.3%,-28.4,7.94µM*,.,.
CCc1ccccc1NC(=O)CCCSc1nc(-c2ccco2)cc(C(F)(F)F)n1,.,-6.8%,-9.5,.,?,9.3%[46.1 µM]
COC(=O)c1ccccc1NC(=O)c1ccc(NS(C)(=O)=O)cc1,4.4%,-21.6%,72.0,11.2µM*,0.4%,4.3%
COc1cccc2c1NC1(c3ccccc3)c3ccccc3-n3nncc3CN1C2=O (centres undefined),.,.,-4.3,.,.,.
CC(C)NC(=O)Cn1cc(C(=O)C2CC2)c2ccccc21,1.0%,8.8%,-61.4*,5.9%,.,.
COC(=O)Cc1ccc(NC(=S)N2CCN(c3ccc(OC)cc3)CC2)cc1,12.2%,-15.8%,53.5,0.9%,-3.0%,-19.2%
O=C(NCC1Cc2cccc(-c3ncccn3)c2O1)C1CCCO1 (centres undefined),.,-2.1%,.,.,.,.
CCN(CC)CCNc1ccnc2cc(Cl)ccc12,4.0%,-21.0%,0.3,5.62µM*,2.91µM*,-17.5%
O=C(CSc1n[nH]c(-c2ccccn2)n1)Nc1ccccc1,0.7%,-11.8%,-79.0*,?,?,?
COc1cccc(NC(=O)CSC2=NN3CCCC(=O)N=C3S2)c1,-1.1%,?,15.2,5.9%,-13.8%[46.1 µM],-5.3%
CCOc1ccc(CCNC(=O)c2nc(-c3cccc(F)c3)n3c2CCCCC3)cc1OCC,.,-16.9%,0.8,.,.,?
COC(=O)NCC=Cc1nc(CCCO)co1,.,.,.,.,-24.0%[14.2 µM],.
CCCCC(O)(CCCC)C(=O)NN(C(=O)OCC)c1ccccc1,8.0%,-18.8%,-3.1,7.7%,2.3%,-2.8%
COc1ccc(CCc2nnc(CCC(=O)NCC3CCCO3)o2)cc1 (centres undefined),3.2%,9.5%,-69.4*,23.0%,-2.5%[46.1 µM],-22.5%[46.1 µM]
CC(=O)OC[C@H]1O[C@H](CCON=C(C)CCN2CCCCc3nc(C)c(C)cc32)C=C[C@H]1OC(C)=O,.,.,.,.,16.2%[14.2 µM],.
COC(=O)C1CCN(Cc2ccc3c(c2)CN(C(=O)c2ccc(-n4cnnn4)cc2)CCO3)CC1,.,1.6%,.,.,.,.
Cc1ccccc1NC(=O)Nc1ccc2nc(N3CCN(C)CC3)cc(C)c2c1,.,-14.9%,-21.7,.,.,?
Cc1ccc(C(=O)O/N=C(\N)c2ccccn2)c(C)c1,-24.8%,0.891µM*,-69.5*,?,0.631µM*,0.794µM*
CCOc1cc(/C=N\NC(=O)c2ccc(NC(=O)C(C)(C)C)cc2)ccc1OC(=O)c1cccc(C)c1,4.7%,8.91µM*,-11.1,3.16µM*,2.59µM*,6.51µM*
O=C(O)c1cccc([N+](=O)[O-])c1C(=O)Nc1ccc2ccccc2c1,-3.5%,7.2%,81.6,-1.3%,.,.
Nc1ccn(CC(=O)NCCCc2ccccc2)c(=O)n1,5.1%,-2.3%,-80.5*,-8.7%,.,.
CCOc1ccccc1C(=O)N[C@H](C(=O)OCc1cc(=O)oc2cc(C)ccc12)C(C)C,-12.7%,10.4%,-22.6,10µM*,?,-10.3%
OCCN1CCN(Cc2ccc3c(c2)CN(Cc2ccc4ccccc4c2)CCO3)CC1,.,8.2%,.,.,.,.
O=C(/C=C/c1ccc([N+](=O)[O-])cc1)Nc1ncc([N+](=O)[O-])s1,-4.7%,-72.3%,-113.3*,11.2µM*,5.8µM*,?
SMILES,SARS PLpro yeast,FMDV antiviral,HCMV inh,HCV inh,MARV entry inh,Lassa entry inh
Cc1cc(NC(=O)CSc2nc(-c3ccco3)cc(C(F)(F)F)n2)n(-c2ccccc2)n1,15.1%,-5.0%,-32.1,31.6µM*,?,?
CCOC(=O)c1ccc(NC(=O)CSC2=NN3CCCC(=O)N=C3S2)cc1,3.1%,-16.7%,-14.2,?,.,.
COc1cc2c(cc1OC)CN(CC(=O)Nc1ccc(C)cc1)CC2,16.3%,-7.3%,-31.7,-1.8%,?,0.5%
CSc1cc2c(cc1C(F)(F)F)N(C(=O)Nc1cccnc1)CC2,.,-6.2%,.,.,.,.
CC(=O)N1CCN(c2nc(-c3cccs3)nc3ccccc23)CC1,-4.5%,-12.8%,15.4,11.2µM*,?,?
COCCCn1c(SCCc2ccccc2)nc2cc(OC)c(OC)cc2c1=N,-6.7%,?,-18.1,12.6µM*,.,.
CCc1cccc(-n2c(=O)c3cccnc3n2CC(=O)NCc2ccccc2)c1,.,-1.4%,-20.6,.,.,-7.8%[46.1 µM]
CC(C)(C)NCC(=Cc1ccccc1)C(=O)c1ccccc1,.,8.91µM*,-97.6*,?,7.94µM*,7.08µM*
COC1=C[C@@H](C)C2CC3OC(=O)C[C@H]4C(C)=C(OC)C(=O)C([C@@]2(C)C1=O)[C@@]34C (some centres undefined),.,-3.4%,.,.,.,.
COc1ccc(N2C(=O)C(CN3CCCCC3)C2c2ccccc2)cc1 (centres undefined),1.8%,-21.6%,-24.2,-0.1%,.,.
COCC=CC1=CC2=CC(=O)C(C)(OC(=O)c3cnc4ccccc4n3)C(=O)C2=CN1Cc1ccccc1 (centres undefined),.,.,.,.,18.6%[14.2 µM],.
CN(C(=O)C(=O)c1cn(CC(=O)N2CCCC2)c2ccccc12)C1CCCCC1,1.0%,-3.7%,-25.4,15.7%,5.3%,3.1%
NS(=O)(=O)c1ccc(NC(=S)NCc2ccco2)cc1,1.2%,-4.4%,8.4,10.0%,20.0%[46.1 µM],-17.9%
COC(=O)c1cc(NC(=O)c2cc(-c3ccc(OC)cc3)oc2C(F)(F)F)ccc1N1CCOCC1,-0.5%,-24.9%,-24.8,7.08µM*,.,.
CC1=CC(C)(C)N2C(=O)C(=O)c3cc(OC(=O)c4ccco4)cc1c32,-4.7%,5.8%,-87.8*,18.0%,-26.5%[46.1 µM],?
CCN1CCCC1CNC(=O)c1cnn(-c2ncc(C)c(-c3ccc(F)cc3)n2)c1C(C)C (centres undefined),.,-7.3%,.,.,.,.
CN(C)C(=O)CCc1nc(-c2ccc(C(C)(C)C)cc2)no1,-2.0%,0.0%,47.8,-10.7%,?,?
COc1ccccc1CNC(=O)c1cc2ccc3ccc(C)[nH]c3c2n1,.,0.0%,?,.,.,-0.7%[46.1 µM]
CCOC(=O)c1ccc(Nc2nc(=O)c3cccnc3s2)cc1,3.4%,50.5%,?,.,2.06µM*,-83.1%[14.3 µM]
COC(=O)c1c(C)nc2ccccc2c1-c1ccccc1,0.8%,0.0%,-0.9,?,6.3%,13.8%
COc1ccc(/C=C/c2cc(O)cc(O[C@@H]3O[C@H](CO)[C@@H](O)[C@H](O)[C@H]3O)c2)cc1O,.,.,86.5,.,.,.
COc1ccc(Cl)cc1NC(=O)CSC1=NN2CCCC(=O)N=C2S1,-2.9%,?,-71.1*,?,?,6.8%[46.1 µM]
CCCCC(=O)OCC(=O)C1(O)Cc2c(O)c3c(c(O)c2C(OC2CC(NC(=O)C(F)(F)F)C(O)C(C)O2)C1)C(=O)c1c(OC)cccc1C3=O (centres undefined),.,-2.6%,-98.4*,3.55µM*,?,?

# Compound activity from PubChem.
